In the library only some 1.9% were active in any assay of this set; here they are far more common.
MsrA inhibitor: bovine MsrA enzyme inhibitors, primary screen, biochemical, absorbance, HTS; purified bovine MsrA, absorbance read-out; hit rate 0.75% among 360,000; AID 651718, 2012; inhibition, % at 15.5 µM; in the data active = inhibition above about 4.5%;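 note: 0% = vehicle wells with enzyme and 100% = reference inhibitor wells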
HTR5A ag ctr: HTR5A agonists in luminescence cell assay, primary screen, counter-screen for OPRM1-OPRD1 heterodimer agonist project, full-deck HTS; activation, % at 9.3 µM; cell-based; hit rate 0.61% among 340,000; in the data active = activation mostly above about 9.5%, no sharp cut-off; inactive = mostly below about 7.6%;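 note: 0% = cells with vehicle only and 100% = reference agonist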
bovine MsrA act: bovine MsrA enzyme activators, primary screen, biochemical, absorbance, HTS. purified bovine MsrA, absorbance read-out. activation, % at 10.6 µM. hit rate 0.3% among 360,000. AID 602163, 2012; in the data active = activation above about 7.5%;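 note: 0% = vehicle and 100% = reference activator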
HTR5A inv ag: HTR5A inverse agonists in luminescence cell assay, primary screen, counter-screen for OPRM1-OPRD1 heterodimer inverse agonist project, full-deck HTS; 5-hydroxytryptamine receptor 5A (Homo sapiens), P47898; inhibition, % at 9.3 µM; hit rate 0.083% among 340,000; HTR5A cell line, inverse agonism; AID 504634, 2011; in the data active = inhibition mostly above about 23%, no sharp cut-off; inactive = mostly below about 18%;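 note: 0% = cells with DMSO and 100% = no-cell wells with DMSO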
MOR-DOR ag-1: agonists of OPRM1-OPRD1 heterodimerization, primary screen, cell-based, luminescence; cells; activation, % at 9.3 µM; AID 504326, 2011; hit rate 0.3% among 340,000;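 note: 0% = vehicle-treated cells and 100% = reference agonist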
OPRM1-OPRD1 inv: inverse agonists of MOR-DOR heterodimerization, primary screen, cell-based, luminescence; Mu-type opioid receptor (Homo sapiens) + Delta-type opioid receptor (Homo sapiens), …; cell-based MOR-DOR heterodimer luminescence, inverse agonism; inhibition, % at 9.3 µM; hit rate 0.21% among 340,000; in the data active = inhibition above about 22%, passing the limit was not always enough;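 note: 0% = cells with DMSO and 100% = wells without cells with DMSO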
MOR-DOR ag-2: OPRM1-OPRD1 heterodimerization promoters, counter-screen for HTR5A agonist project, cell-based, luminescence | activation, % at 9.3 µM | hit rate 13% among 800 | shares compounds with HTR5A ag ctr | U2OS counter-screen cells, complementation luminescence, 3 h
HTR5A ag conf: HTR5A agonists, retest of hits, confirmation, cell-based, luminescence. shares compounds with HTR5A ag ctr. hit rate 17% among 800. activation, % at 9.3 µM. HTR5A agonist cell assay; in the data active = activation above about 17%;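 note: 0% = cells with vehicle only and 100% = full reference agonist response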
The depositor's hits bear a star; / = no result given; ! = repeats disagree. Cut-off read from the data, not from the text of the source, unless noted: active = activation above about 18%; inactive = the rest.

SMILES	MsrA inhibitor	HTR5A ag ctr	bovine MsrA act	HTR5A inv ag	MOR-DOR ag-1	OPRM1-OPRD1 inv	MOR-DOR ag-2	HTR5A ag conf
Cc1ccc(-c2cc3nc(-c4ccccc4)cc(N4CCC5(CC4)OCCO5)n3n2)cc1	0	4	-4	-13	1	-4	/	/
COC(=O)c1cc(NS(=O)(=O)c2ccc(N3CCOCC3)c(N)c2)cc(C(=O)OC)c1	1	15*	-12	-52	4	-22	5	-12
CC(C)(C)c1ccc(C#C[C@@H]2C=C[C@@H](O)[C@@H](CO)O2)cc1	1	/	/	/	/	/	/	/
COc1ccccc1NCC(=O)N/N=C(\C)c1ccc(Br)s1	0	46*	-4	-103	-1	7	6	36*
CC(C)=C1SC(N2CCN(c3cccc(Cl)c3)CC2)=NC1=O	0	14*	-5	49	1	-3	35*	-2
COC(=O)c1ccc(NC(=O)c2cc[n+](Cc3ccccc3)cc2)cc1	0	15*	-12	-13	-2	8	0	3
O=C(CSc1ccccc1)NCC1(N2CCCCC2)CCCCC1	1	17*	-1	-8	-1	6	23*	6
C[C@@H]1CN([C@@H](C)CO)C(=O)CCCn2nncc2CO[C@H]1CN(C)C(=O)Nc1ccc(N2CCN(C)CC2)cc1	2	/	/	/	/	/	/	/
Oc1ccc(-c2csc(Nc3ccc4c(c3)OCO4)n2)c(O)c1	2	0	-2	6	4	-20	/	/
O=C(CNc1ccccc1Cl)N/N=C1\CCCc2ccccc21	0	21*	-10	-10	8	-39	20*	36*
Cc1ccc(-c2ccc(/C=N/NC(N)=S)o2)cc1	3	7	-4	-27	-2	11	/	/
O=S1(=O)CC(N2CCCC2)CN1Cc1cn(Cc2ccc(C(F)(F)F)cc2)nn1 (stereo not given)	0	/	/	/	/	/	/	/
COC(=O)[C@]12C[C@H](CC(=O)NCc3cccc4ccccc34)C(=O)N(Cc3ccc4c(c3)OCO4)C1=C[C@H](C(C)(C)C)O[C@@H]2C	1	/	/	/	/	/	/	/
CCOc1ccc(S(=O)(=O)NN)cc1	0	14*	-1	-85	-3	17	-2	0
CC(C)=C1SC(N2CCN(Cc3ccccc3)CC2)=NC1=O	0	0	0	-10	0	1	/	/
CC(c1ccccc1)n1cc(C(=O)NCc2ccccn2)nn1 (stereo not given)	-1	-3	-2	16	1	-3	/	/
COc1ccc(CCNC(=O)C2CCN(S(=O)(=O)c3ccc(OC)c(OC)c3)CC2)cc1OC	-1	0	-2	-1	0	2	/	/
CN(C)c1ccc(S(=O)(=O)c2ccc(Cl)cc2)cc1	2	16*	-14	24	5	-29	2	2
CC(c1nc2ccccc2n1Cc1ccccc1)n1c(-c2cnccn2)nc2ccccc21 (stereo not given)	-1	/	/	/	/	/	/	/
Cc1nn(-c2ccc(Cl)cc2)c2sc(C(=O)N3CCN(c4ccccn4)CC3)cc12	0	22*	-2	-56	-3	14	1	-1
CC(C)c1cc(C(=O)N/N=C/C=C/c2ccccc2)n[nH]1	2	-5	-5	13	-3	13	/	/
CCc1ccc(C2NC(=S)NC3=C2C(=O)N(c2ccccc2OC)C(c2ccc(CC)cc2)N3)cc1 (stereo not given)	-1	22*	-11	-17	4	-28	8	0
C/C(=N/NC(=O)CNc1ccc(C)cc1)c1ccc(Br)s1	2	24*	-3	-51	0	-1	1	38*
Cc1coc2cc3oc(=O)c(CCC(=O)N4C[C@H]5C[C@@H](C4)c4cccc(=O)n4C5)c(C)c3cc12	1	26*	-2	-10	-2	10	1	51*
O=[N+]([O-])c1ccc(/C=N/N/C(=N/c2ccccn2)c2ccccn2)cc1	3	-2	-2	3	3	-18	/	/
SMILES	MsrA inhibitor	HTR5A ag ctr	bovine MsrA act	HTR5A inv ag	MOR-DOR ag-1	OPRM1-OPRD1 inv	MOR-DOR ag-2	HTR5A ag conf
CCc1ccc(C(=O)NNc2cc(Cl)cc(Cl)c2)cc1	1	-1	-1	-8	3	-16	/	/
CCOc1ccccc1N(CC(=O)NCCSc1ccccn1)S(=O)(=O)c1ccccc1	-1	25*	-2	-72	-1	8	126*	-3
CC1CC(C)(C)NC(=S)N1CCC(=O)N1CCc2ccccc2C1 (stereo not given)	0	15*	-14	-33	2	-7	2	-2
Cc1ccc(C)c(NC(=O)COc2coc(CN3CCc4ccccc43)cc2=O)c1	-2	16*	-3	-39	1	-7	4	2
CCN(c1cccc(C)c1)S(=O)(=O)c1ccc2c(c1)CCCN2C(C)=O	0	1	1	-18	-1	5	/	/
N#Cc1[nH]nc2nc[nH]c(=O)c12	0	/	/	/	/	/	/	/
Oc1ccc(CNc2ccc(F)cc2)c2cccnc12	-1	23*	-16	-63	16	-99	6	4
COc1ccc(CNC(=O)CN(CC2CCCO2)C(=O)CNS(=O)(=O)c2ccccc2)cc1 (stereo not given)	-1	17*	-9	-51	-2	12	4	3
Cc1ccc(S(=O)(=O)Oc2ccc(/C=N/N=C3/NC(=O)C(CC(=O)O)S3)cc2)cc1 (stereo not given)	4	/	-4	/	/	/	/	/
CCOc1ccc(C(=O)N2CCN(Cc3ccccc3)CC2)cc1OCC	0	16*	-12	-1	0	0	4	-1
CCCCCc1ccc(C(=O)CCCC)c(=S)[nH]1	1	29*	1	-130	-2	7	6	13
CCN(CC(=O)Nc1ccc(NC(C)=O)cc1)C(=O)c1ccc(C(=O)c2ccccc2)cc1	-1	22*	-7	-66	-4	13	0	30*
O=C(N[C@H](C(=O)N1CCC[C@H]1C(=O)NC1CCCC1)C1CCCCC1)C1CC1	-1	/	/	/	/	/	/	/
O=C(O)c1ccc2nc(-c3ccco3)c(-c3ccco3)nc2c1	4	0	-8	6	4	-19	/	/
Cc1[nH]nc2c1C(c1ccccc1)N(c1ccccc1)C2=O (stereo not given)	0	/	/	/	/	/	/	/

Compound activity from PubChem BioAssay.
